Pol eta inh-1: qHTS for Inhibitors of Polymerase Eta; DNA polymerase eta (Homo sapiens), Q9Y253; recombinant Pol eta, fluorescent DNA replication assay; Potency, µM (titrated, usually from 114 µM), for inactives: at the top dose activity change, negative = inhibition, usual class: inhibitors; actives 1.2% (n = 390,000); also: potency is read from the fitted curve at half-maximal effect; % is scaled to controls: 0 for no effect and ±100 for the full control effect
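Fluorescent replication assay: 50 nM final substrate added after a 15 min room-temperature compound preincubation with 10 nM enzyme. Signal taken at 0 min and again at 10 min.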
Pol kappa inh-1: qHTS for Inhibitors of Polymerase Kappa; Potency, µM (top dose mostly 107 µM), inactives show at the highest dose activity, negative = inhibition, usual class: inhibitors; purified Pol kappa, fluorescent DNA synthesis assay, 10 min; AID 588579, 2011; actives 0.53% (n = 400,000); DNA polymerase kappa (Homo sapiens), Q9UBT6; also: potency is read from the fitted curve at half-maximal effect; % is scaled to controls: 0 for no effect and ±100 for the full control effect
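Inhibition of 10 nM Pol kappa is measured by a fluorescent read-out at 0 and 10 min following addition of 50 nM substrate (final), with a 15-min room-temperature compound preincubation.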
Pol iota inh: qHTS for Inhibitors of Polymerase Iota. actives 1% (n = 390,000). AID 588590, 2011. Pol iota fluorescent replication assay, 10 min. DNA polymerase iota (Homo sapiens), Q9UNA4. Potency, µM (top dose mostly 115 µM), for inactives: top-dose activity, negative = inhibition, hits mostly inhibitors; also: potency is read from the fitted curve at half-maximal effect
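Pol iota at 10 nM preincubated 15 min with compounds at room temperature; reaction started with fluorescent substrate, 50 nM final. Fluorescence read kinetically at 0 and 10 min; buffer-only wells as negative control.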
POLB inh: qHTS Assay for Inhibitors of DNA Polymerase Beta. actives 1.3% (n = 340,000). P06746. Potency, µM (top dose mostly 114 µM), for the others: at the top dose activity change, negative = inhibition, hits mostly inhibitors. Pol beta primer extension/strand displacement, fluorescence kinetic; also: potency is read from the fitted curve at half-maximal effect; % is scaled to controls: 0 for no effect and ±100 for the full control effect
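Curves were derived by four-parameter Hill fits of normalized qHTS data. The kinetic fluorescent primer-extension read was taken at 0 and 10 min after 50 nM substrate, following a 15 min room-temperature preincubation of 10 nM enzyme with compounds.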
APE1 inh-1: qHTS Assay for Inhibitors of the Human Apurinic/apyrimidinic Endonuclease 1 (APE1); actives 0.35% (n = 350,000); recombinant APE1, TAMRA/BHQ-2 abasic DNA cleavage fluorescence; Potency, µM (top dose mostly 65.8 µM), without a hit: top-dose activity change, negative = inhibition, most hits filed as inhibitors; DNA repair nuclease/redox regulator APEX1 (Homo sapiens), P27695;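 also: potency is read from the fitted curve at half-maximal effect; plate controls were vehicle for no effect and reference inhibitor for full effect; nearly all actives have a fitted effect of over 55% in size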
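Incision of a quenched TAMRA/BHQ-2 THF abasic-site duplex (50 nM) by 0.75 nM APE1, after 15 min compound preincubation, measured as fluorescence increase over three 60 s reads. Values normalized to buffer, DMSO and NSC13755 control wells.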
L3MBTL1 inh-1: qHTS Assay for the Inhibitors of L3MBTL1 | Lethal(3)malignant brain tumor-like protein 1 (Homo sapiens), Q9Y468 | AlphaScreen L3MBTL1–H3K9me1 peptide binding | Potency, µM (titrated, usually from 57.1 µM), inactives show at the top dose activity, negative = inhibition, actives largely listed as inhibitors | actives 0.66% (n = 230,000); also: potency is read from the fitted curve at half-maximal effect; % is scaled to controls: 0 for no effect and ±100 for the full control effect; nearly all actives have a fitted effect of over 60% in size
Target sequence (Q9Y468 whole entry, looked up): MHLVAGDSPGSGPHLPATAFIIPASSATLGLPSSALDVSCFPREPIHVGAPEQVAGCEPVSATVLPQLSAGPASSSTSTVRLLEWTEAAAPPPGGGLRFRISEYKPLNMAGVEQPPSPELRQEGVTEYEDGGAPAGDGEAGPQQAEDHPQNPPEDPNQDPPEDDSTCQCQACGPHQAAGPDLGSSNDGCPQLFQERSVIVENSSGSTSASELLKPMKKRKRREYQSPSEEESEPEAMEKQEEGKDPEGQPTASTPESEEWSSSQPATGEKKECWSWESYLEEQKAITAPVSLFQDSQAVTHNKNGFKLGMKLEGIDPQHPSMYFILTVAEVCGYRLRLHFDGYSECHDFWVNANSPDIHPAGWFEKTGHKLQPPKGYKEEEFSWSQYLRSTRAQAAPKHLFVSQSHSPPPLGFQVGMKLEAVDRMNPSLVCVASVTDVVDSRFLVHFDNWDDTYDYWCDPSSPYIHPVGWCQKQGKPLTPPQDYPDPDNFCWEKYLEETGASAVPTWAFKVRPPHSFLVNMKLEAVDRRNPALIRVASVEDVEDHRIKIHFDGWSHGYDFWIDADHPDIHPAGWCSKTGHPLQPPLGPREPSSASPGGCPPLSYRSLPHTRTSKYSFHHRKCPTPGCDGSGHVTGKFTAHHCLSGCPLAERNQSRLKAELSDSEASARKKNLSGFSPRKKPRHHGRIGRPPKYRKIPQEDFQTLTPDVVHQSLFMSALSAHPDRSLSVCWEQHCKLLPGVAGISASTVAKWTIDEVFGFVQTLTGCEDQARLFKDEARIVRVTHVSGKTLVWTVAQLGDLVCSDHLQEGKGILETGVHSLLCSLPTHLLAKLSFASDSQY
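Displacement of a biotinylated histone H3(1-15) peptide monomethylated at Lys9 (75 nM) from L3MBTL1 (50 nM) was measured by AlphaScreen after a 30 min room-temperature compound incubation; cefsulodin titration served as intraplate control.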
DNA dye displace: Counterscreen for APE1 Inhibitors: Fluorescent Dye Displacement Assay; shares compounds with APE1 inh-1; DNA fluorescent dye displacement counterscreen, fluorescence; Potency, µM (titrated, usually from 28.5 µM), for inactives: at the top dose activity change, negative = inhibition, hits mostly inhibitors; actives 7% (n = 480);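 also: loss of thiazole orange fluorescence as the dye is displaced from duplex DNA; potency is read from the fitted curve at half-maximal effect; 0% = ThO with dsDNA and no compound and -100% = ThO without dsDNA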
Endo IV inh: Counterscreen for APE1 Inhibitors: qHTS Assay for Inhibitors of Endonuclease IV; Potency, µM (titrated, usually from 27.1 µM), inactives show at the top dose activity change, negative = inhibition, usual class: inhibitors; AID 2565, 2010; actives 4% (n = 560); E. coli Endo IV, fluorogenic AP-site DNA cleavage; shares compounds with APE1 inh-1;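 also: potency is read from the fitted curve at half-maximal effect; plate controls were uninhibited enzyme wells for no effect and no enzyme buffer wells for full effect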
APE1 inh-2: Confirmation qHTS Assay for Inhibitors of the Human Apurinic/apyrimidinic Endonuclease 1 (APE1); shares compounds with APE1 inh-1; purified APE1, fluorogenic abasic-site DNA cleavage; Potency, µM (highest dose often 57.1 µM), without a hit: at the highest dose activity change, negative = inhibition, hits mostly inhibitors; actives 44% (n = 750); AID 2572, 2010; also: potency is read from the fitted curve at half-maximal effect; % is scaled to controls: 0 for no effect and ±100 for the full control effect; nearly all actives have a fitted effect of over 30% in size
APE1 FP: qHTS FP-Based Assay for Inhibitors of the Human Apurinic/apyrimidinic Endonuclease 1 (APE1); Potency, µM (titrated, usually from 28.5 µM), for inactives: at the highest dose activity, negative = inhibition, hits mostly inhibitors; APE1 binding to TAMRA-labelled double-stranded DNA, fluorescence polarization displacement; shares compounds with APE1 inh-1; actives 7% (n = 480); also: potency is read from the fitted curve at half-maximal effect; % is scaled to controls: 0 for no effect and ±100 for the full control effect
L3MBTL1 inh-2: qHTS Assay for the Inhibitors of L3MBTL1: Hit Validation | shares compounds with L3MBTL1 inh-1 | L3MBTL1 methyl-lysine binding inhibition, biochemical qHTS | Potency, µM, hits mostly inhibitors | actives 91% (n = 500); also: potency is read from the fitted curve at half-maximal effect; nearly all actives have a fitted effect of over 70% in size
AlphaScreen ctr2: qHTS Assay for the Inhibitors of L3MBTL1: Hit Validationin AlphaScreen Counterscreen; shares compounds with L3MBTL1 inh-1; AlphaScreen counterscreen, signal inhibition; Potency, µM (doses to about 57.1 µM), inactives show at the top dose activity change, negative = inhibition, hits mostly inhibitors; 500 tested, under 10 active; AID 602224, 2012; also: potency is read from the fitted curve at half-maximal effect; 0% is about no effect
BAZ2B confirm: qHTS Assay for Inhibitors of BAZ2B: Hit Validation | shares compounds with Pol kappa inh-1 | AlphaScreen BAZ2B / biotin-H3K14Ac peptide displacement | Potency, µM, hits mostly inhibitors | actives 100% (n = 25); calls by dose curve
AlphaScreen ctr: qHTS Assay for Inhibitors of BAZ2B: Hit Validation in AlphaScreen Counterscreen. shares compounds with Pol kappa inh-1. AlphaScreen biotin-His6 peptide bead counterscreen, signal decrease. Potency, µM (series often up to 57.1 µM), inactives show at the highest dose activity change, negative = inhibition, actives largely listed as inhibitors. 25 tested, under 10 active. AID 588859, 2011;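 active = clear concentration-dependent signal drop in the bead assay lacking the target, so a primary-screen artifact; inconclusive = weak, partial or single-dose response; inactive = no response, so a real primary hit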
Pol iota confirm: qHTS for Inhibitors of Polymerase Iota: Confirmatory Assay for Cherry-picked Compounds | shares compounds with Pol kappa inh-1 | Pol iota primer extension, TAMRA/BHQ fluorescence | Potency, µM, most hits filed as inhibitors | actives 77% (n = 1,500) | AID 720496, 2013; also: potency is read from the fitted curve at half-maximal effect
Pol kappa inh-2: qHTS for Inhibitors of Polymerase Kappa: Confirmatory Assay for Cherry-picked Compounds | Potency, µM, usual class: inhibitors | actives 76% (n = 920) | purified Pol-kappa, fluorescent strand-displacement substrate | shares compounds with Pol eta inh-1; also: potency is read from the fitted curve at half-maximal effect
Pol eta inh-2: qHTS for Inhibitors of Polymerase Eta: Confirmatory Assay for Cherry-picked Compounds; shares compounds with Pol eta inh-1; Pol eta primer extension, TAMRA/BHQ fluorescence, 10 min; Potency, µM, usual class: inhibitors; actives 64% (n = 2,600); also: potency is read from the fitted curve at half-maximal effect
* = called active by the depositor; ? = inconclusive; / = not tested or not shown; [ ] = another dose, or the depositor's remark. Hits are enriched below; roughly 2.5% of the tested compounds scored in any of these assays. Unless noted, calls follow the shape of the dose curve; as a rule, active = well fitted curve in the direction sought with a large enough effect; inconclusive = small, poorly fitted or top-dose-only effect, or another doubt; inactive = no such curve, though single readings can be large; an effect the other way counts as inactive or inconclusive.

SMILES	Pol eta inh-1	Pol kappa inh-1	Pol iota inh	POLB inh	APE1 inh-1	L3MBTL1 inh-1	DNA dye displace	Endo IV inh	APE1 inh-2	APE1 FP	L3MBTL1 inh-2	AlphaScreen ctr2	Pol iota confirm	Pol eta inh-2	others
O=C1NC(=O)N(Cc2ccc(F)cc2)C(=O)/C1=C\c1ccoc1	22.4µM*	25.1µM*	14.1µM*	?	28.2µM*	20µM*	22.7%	3.0%	15.8µM*	5.6%	7.52*	1.0%	18.9*	30.1*	Pol kappa inh-2=16.8*
C=C(C)C(N)=O	/	/	/	/	14.5%	/	/	/	/	/	/	/	/	/
CN(N=O)c1cc(O)ccc1O	1.41µM*	?	11.2µM*	1.26µM*	1.41µM*	/	/	-9.8%[57.1 µM]	?	/	/	/	/	/
O=c1[nH]c(=S)n(Cc2ccco2)c(O)c1C=NCc1cccs1	22.4µM*	50.1µM*	22.4µM*	12.6µM*	?	/	-9.3%	10.7%	-10.7%[24.4 µM]	-3.5%	/	/	/	/
Cn1cccc1/C=C1\C(=O)NC(=O)N(Cc2ccco2)C1=O	10µM*	22.4µM*	7.94µM*	14.1µM*	14.1µM*	/	-4.4%	23.2%	4.47µM*	-7.6%	/	/	16.8*	16.9*
